Screens from PubChem.
HPGD inh = inhibitors of human 15-hydroxyprostaglandin dehydrogenase (HPGD). purified HPGD, NADH fluorescence kinetic, PGE2 substrate. Potency, µM, actives largely listed as inhibitors. 150,000 compounds, 4.3% hits. AID 894; active = well fitted inhibition curve with a large enough effect, not every such curve was filed as active; inconclusive = small, poorly fitted or top-dose-only effect, or another doubt; inactive = no such curve, though single readings can be large or run the other way
Target sequence (P15428 whole entry, looked up): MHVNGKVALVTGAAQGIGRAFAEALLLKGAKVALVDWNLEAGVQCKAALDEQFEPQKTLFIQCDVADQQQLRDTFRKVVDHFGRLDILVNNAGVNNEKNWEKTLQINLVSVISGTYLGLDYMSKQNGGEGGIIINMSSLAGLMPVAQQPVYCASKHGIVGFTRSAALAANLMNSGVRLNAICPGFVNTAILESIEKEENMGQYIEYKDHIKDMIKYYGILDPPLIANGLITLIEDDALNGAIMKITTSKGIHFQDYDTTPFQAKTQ
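NADH formation kinetics: reaction with 30 uM PGE2 and 1 mM NAD+ (final), 20 nM enzyme, Tris-HCl pH 8 with Tween 20, after 15 min compound preincubation at room temperature. Fluorescence change, last versus first of five reads.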
NPSR antag = antagonists of human neuropeptide S receptor cAMP signaling | Q6W5P4 | CHO-NPSR cells, cAMP TR-FRET, antagonist mode | Potency, µM (doses to about 38.3 µM), actives largely listed as inhibitors | 220,000 compounds, 1% hits | AID 1461; also: nearly all actives have a fitted effect of over 50% in size
Target sequence (Q6W5P4 whole entry, looked up): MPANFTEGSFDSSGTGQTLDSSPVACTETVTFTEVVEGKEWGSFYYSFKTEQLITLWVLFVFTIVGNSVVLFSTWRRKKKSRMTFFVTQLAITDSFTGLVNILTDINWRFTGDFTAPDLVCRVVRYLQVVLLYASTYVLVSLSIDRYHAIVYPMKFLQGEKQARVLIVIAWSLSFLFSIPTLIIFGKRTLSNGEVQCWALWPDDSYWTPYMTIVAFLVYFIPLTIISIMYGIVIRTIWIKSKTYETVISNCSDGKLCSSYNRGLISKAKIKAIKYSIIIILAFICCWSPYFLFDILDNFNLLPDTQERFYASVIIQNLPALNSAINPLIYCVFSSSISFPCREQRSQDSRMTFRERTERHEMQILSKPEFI
ALDH1A1 inh = inhibitors of human aldehyde dehydrogenase 1A1. P00352. Purified ALDH1A1, NADH fluorescence, propionaldehyde substrate. Potency, µM (series often up to 75.3 µM), usual class: inhibitors. 220,000 compounds, 7.3% hits. AID 1030; active = well fitted inhibition curve with a large enough effect, not every such curve was filed as active; inconclusive = small, poorly fitted or top-dose-only effect, or another doubt; inactive = no such curve, though single readings can be large or run the other way
Tau ThT inhib = inhibitors of human tau fibril formation, thioflavin T binding; recombinant tau K18 P301L, heparin-induced fibrillization, ThT fluorescence; Potency, µM (doses to about 57.4 µM), hits mostly inhibitors; 270,000 compounds, 2.1% hits; AID 1460; also: nearly all actives have a fitted effect of over 55% in size
Target sequence (P10636 561-689 P618L limits assumed): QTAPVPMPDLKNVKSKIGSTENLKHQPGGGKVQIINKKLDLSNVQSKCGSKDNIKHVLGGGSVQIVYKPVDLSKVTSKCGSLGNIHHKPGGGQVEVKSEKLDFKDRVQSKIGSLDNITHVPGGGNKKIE
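Heparin-induced fibrillization of the P301L-mutant K18 repeat-domain fragment of human tau was followed by ThT binding in quantitative high-throughput format.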
Tau FP inhib = inhibitors of human tau fibril formation | K18 P301L tau heparin fibrillization, Alexa594 FP, 6 h | P10636 | AID 1468 | Potency, µM (highest dose often 57.7 µM), hits mostly inhibitors | 280,000 compounds, 0.39% hits; also: nearly all actives have a fitted effect of over 55% in size
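FP of Alexa 594-tau after heparin (20 uM) induction. Substrate: human K18 P301L, 15 uM unlabeled, 0.24 uM labeled. Buffer 100 mM sodium acetate pH 7. 6 hr, 37 C.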
Tau fluor counter = counter-screen for tau fibril formation inhibitors; tau K18 P301L Alexa594 fluorescence, heparin fibrillization; 280,000 compounds, 0.93% hits; Potency, µM (top dose mostly 57.7 µM); AID 1463; also: nearly all actives have a fitted effect of over 55% in size
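Human tau K18 P301L (15 uM unlabeled, 0.24 uM Alexa 594-labeled) in 100 mM sodium acetate pH 7 with 20 uM heparin, 6 hr at 37 C. ThT 30 uM added, 1 hr ambient; Alexa 594 FP and total fluorescence read at 555/632 nm.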
Of the large screens only hits and unclear results are named; the others gave an inactive call; ! = not active in a repeat; [ ] = remark or other dose. Shown are actives, neighbours in structure and some others; about 9.5% of the full set was active somewhere. Unless noted, calls follow the shape of the dose curve; as a rule, active = well fitted curve in the direction sought with a large enough effect; inconclusive = small, poorly fitted or top-dose-only effect, or another doubt; inactive = no such curve, though single readings can be large; an effect the other way counts as inactive or inconclusive.

COc1ccc(NC(=O)Nc2cccs2)cc1OC	ALDH1A1 inh 22µM, Tau ThT inhib 16µM, Tau fluor counter inconclusive
O=[N+]([O-])c1ccc(OCC(O)CN2CCN(c3ccccc3F)CC2)cc1 (stereo not given)	none
CC1(C)SC2[C@H](NC(=O)C(NC(=O)N3CCNC3=O)c3ccccc3)C(=O)N2C1C(=O)O (stereo not given in full)	none
O=S(=O)(c1ccc(NC(=S)NN=C(Cc2ccccc2)Cc2ccccc2)cc1)N1CCOCC1	ALDH1A1 inh 17.8µM, Tau ThT inhib inconclusive, Tau fluor counter inconclusive (no result: HPGD inh)
Cc1c(C(=O)Nc2ccccc2)csc1-c1ccccc1	HPGD inh inconclusive, Tau ThT inhib inconclusive
O=C1N/C(=C/c2ccc(N3CCOCC3)o2)C(=O)N1c1cccc(Cl)c1	ALDH1A1 inh 18µM, Tau ThT inhib inconclusive (no result: HPGD inh)
O=C(N/N=C/c1ccc(-c2ccc(S(=O)(=O)Nc3ncccn3)cc2)o1)c1cc2ccccc2cc1O	HPGD inh inconclusive, ALDH1A1 inh inconclusive, Tau ThT inhib 14µM, Tau FP inhib inconclusive, Tau fluor counter inconclusive
COC(=O)C1CSc2[nH]c(=O)sc2C1c1ccc(OC)c(OC)c1 (stereo not given)	ALDH1A1 inh 7.9µM
Cc1ccc(Cl)cc1NC1=C/C(=N\S(=O)(=O)c2cccs2)c2ccccc2C1=O	NPSR antag inconclusive, ALDH1A1 inh inconclusive, Tau ThT inhib 4.5µM, Tau fluor counter inconclusive
O=C1C2C3C=CC([C@@H]2C(=O)N1C1CC1)[C@H]1C(=O)N(C2CC2)C(=O)C31 (stereo not given in full)	ALDH1A1 inh inconclusive
COc1cc(C(=O)Nc2ccc(S(=O)(=O)Nc3cc(C)nc(C)n3)cc2)cc(OC)c1OC	ALDH1A1 inh inconclusive (no result: HPGD inh)
COc1ccc(COC(=O)N/N=C2/C[C@@H](O)[C@@H](O)[C@@H]3[C@H]4C(=O)N(c5ccc(F)cc5F)C(=O)[C@@H]4CC[C@@H]23)cc1	none (no result: HPGD inh, NPSR antag)
COc1cccc(C2NC(=S)NC3=C2CCc2ccccc23)c1 (stereo not given)	ALDH1A1 inh 0.22µM, Tau ThT inhib inconclusive, Tau FP inhib inconclusive, Tau fluor counter inconclusive (no result: HPGD inh)
COc1ccc(CCNCc2ccc(OCc3ccc(Cl)nc3)c(OC)c2)cc1OC	none
Cc1cc(C(=O)CSc2nc3ccccc3o2)c(C)n1CC1CCCO1 (stereo not given)	none
CN(Cc1ccccc1)C(=O)CCCn1c(=O)[nH]c2cc(Cl)ccc2c1=O	HPGD inh 25µM
CCn1c(SCC(=O)c2ccc(F)cc2)nnc1-c1ccoc1C	HPGD inh inconclusive, ALDH1A1 inh 22.4µM, Tau ThT inhib inconclusive
Cc1cc(O)c(Oc2cc(C)cc(O)c2O)c(O)c1	ALDH1A1 inh 8.9µM, Tau ThT inhib 5.6µM, Tau FP inhib inconclusive, Tau fluor counter inconclusive (no result: HPGD inh)
C=CCc1ccc(OCCCOc2ccc(C(=O)O)cc2)c(OC)c1	none (no result: HPGD inh)
COC(=O)c1c(NC(=O)CC2NCCNC2=O)sc2c1CCCC2 (stereo not given)	ALDH1A1 inh inconclusive
O=C1CC(c2c(F)cccc2Cl)C2=C(COC2=O)N1 (stereo not given)	ALDH1A1 inh inconclusive
O=C(Oc1ccccc1)n1c(=O)oc2ccc(Cl)cc21	none (no result: NPSR antag, Tau ThT inhib, Tau FP inhib, Tau fluor counter)
CCN1/C(=C2/OC(=S)N(C)C2=O)Sc2ccccc21	none
CCN1CCN(C(C)C(=O)Nc2c(C)n(C)n(-c3ccccc3)c2=O)CC1 (stereo not given)	ALDH1A1 inh 22µM
Cc1cc2cc(CN(Cc3cccs3)S(=O)(=O)c3ccc4c(c3)OCCO4)c(=O)[nH]c2cc1C	none
O=[N+]([O-])c1nn(-c2ccc3c(c2)OCCO3)n(O)c1=NCc1ccc(F)cc1Cl	Tau ThT inhib inconclusive, Tau fluor counter inconclusive (no result: HPGD inh)
O=c1cc(-c2cc(O)c(O)c(O)c2)oc2cc(O)cc(O)c12	HPGD inh inconclusive, ALDH1A1 inh inconclusive, Tau ThT inhib 7.9µM, Tau fluor counter 16µM[quencher] (no result: NPSR antag)
O=C(O)CCC(=O)N1CCc2cc(S(=O)(=O)NC3CCCC3)ccc21	HPGD inh 13µM
N=C(N)SCc1cc(Cl)cc(Cl)c1O	none (no result: NPSR antag, Tau ThT inhib, Tau FP inhib, Tau fluor counter)
COc1cc(/C=C2\C(=O)N(c3ccc(NC(C)=O)cc3)N=C2c2ccccc2)ccc1O	ALDH1A1 inh inconclusive, Tau ThT inhib inconclusive, Tau fluor counter inconclusive (no result: HPGD inh)
CCCC(=O)NCCc1c(I)[nH]c2ccc(OC)cc12	ALDH1A1 inh 20µM (no result: HPGD inh, NPSR antag)
CN(Cc1ccco1)S(=O)(=O)c1ccc2c(c1)CCN2C(=O)CCC(=O)O	HPGD inh 14µM
Cc1ccc(-c2onc3ccc(Cl)cc23)cc1	none
CCOc1ccc(-c2nnc(SCC(=O)NCc3ccc(C)cc3)nc2-c2ccc(OCC)cc2)cc1	Tau ThT inhib inconclusive (no result: HPGD inh, NPSR antag, ALDH1A1 inh)
COc1ccc(-c2cc(CNC(=O)CN3CCN(C)CC3)on2)cc1	ALDH1A1 inh inconclusive, Tau FP inhib inconclusive
O=S(=O)(Nc1ccc2nc(-c3ccc(Br)o3)[nH]c2c1)c1ccccc1	none
Cc1ccccc1Cn1c(=O)n(Cc2ccc3c(c2)OCO3)c(=O)c2oc3ccccc3c21	none (no result: HPGD inh, NPSR antag, ALDH1A1 inh)
O=C(c1ccc(F)cc1)[C@@H]1[C@@H](C(=O)c2ccccc2)[C@@]2(C(=O)Nc3ccccc32)[C@H]2c3ccccc3C=CN12	ALDH1A1 inh 20µM, Tau ThT inhib inconclusive, Tau FP inhib inconclusive, Tau fluor counter inconclusive
CSC1=NSC2=NC(=O)/C(=C\c3cccs3)C(=N)N12	ALDH1A1 inh inconclusive, Tau ThT inhib 14.1µM
CC(=O)Nc1ccc(C(=O)Nc2nc(-c3ccccn3)cs2)cc1	ALDH1A1 inh inconclusive, Tau ThT inhib inconclusive (no result: HPGD inh)
CC1(C)CC(=O)c2c(nc3ccccc3c2N)C1	HPGD inh inconclusive, ALDH1A1 inh inconclusive
N#C/C(=N\Nc1ccc(Cl)cc1)C(=O)c1ccccc1	NPSR antag 13µM, Tau ThT inhib 14µM, Tau fluor counter inconclusive
C#CCOCCOCCOCCNc1nc(N2CCN(C(=O)[C@H](Cc3ccc(O)cc3)n3cc([C@@H](N)CC(C)C)nn3)CC2)nc(N2CCN(C(=O)[C@H](Cc3ccc(O)cc3)n3cc([C@@H](N)CC(C)C)nn3)CC2)n1	ALDH1A1 inh 15.8µM (no result: HPGD inh)
COc1cccc(-c2cc(C(=O)N3C(C)CCCC3C)no2)c1 (stereo not given)	HPGD inh 8.9µM, NPSR antag inconclusive, ALDH1A1 inh inconclusive
Cc1cc([N+](=O)[O-])nn1CCCC(=O)Nc1cc(Oc2ccc(F)cc2)cc([N+](=O)[O-])c1	ALDH1A1 inh inconclusive
COc1ccc(N2C(=O)C3CCCCC3C2=O)cc1NC(=O)c1ccccc1 (stereo not given)	ALDH1A1 inh 0.89µM (no result: HPGD inh)
CCCNC(=O)C(=O)NCC(c1ccc2c(c1)OCO2)N1CCOCC1 (stereo not given)	none (no result: HPGD inh, NPSR antag, ALDH1A1 inh)
Cn1c(SCC(=O)N2CCN(c3ccccc3)CC2)nnc1-c1c[nH]c2ccccc12	Tau ThT inhib inconclusive, Tau fluor counter inconclusive
Cc1ccsc1/C=N/N=C1\C(=O)Nc2ccccc21	Tau ThT inhib 14µM, Tau fluor counter inconclusive
